PubChem BioAssay (NCATS)
Records with an inconclusive call do not appear. Active and inactive are the calls of the source. Unless noted, the call rests on the fitted dose curve; in most records, active means well fitted curve in the direction sought with a large enough effect; inconclusive means small, poorly fitted or top-dose-only effect, or another doubt; inactive means no such curve, though single readings can be large; an effect the other way counts as inactive or inconclusive.

Legend:
[1] = Primary qHTS for inhibitors of nuclear receptor binding SET domain protein 2 (NSD2) in an isogenic RCH-ACV NSD2 p.E1099K mutant (9B) (AID 1645876); further: nearly all actives have a fitted effect of over 70% in size; further: potency means the concentration at half of the fitted maximal effect; on activity change, negative = viability loss: on the % scale 0 is the no-effect control and ±100 the full control effect
[2] = Primary qHTS for inhibitors of nuclear receptor binding SET domain protein 2 (NSD2) in an RCH-ACV wild type WT cells (2C) (AID 1645877); further: on the % scale 0 is the no-effect control and ±100 the full control effect; nearly all actives have a fitted effect of over 70% in size
[3] = target: Glutathione peroxidase 1 (Homo sapiens) (UniProt P07203); test: Primary qHTS Assay for Inhibitors of Recombinant Selenoprotein Glutathione Peroxidase 1 (GPX1) (AID 1845191); further: nearly all actives have a fitted effect of over 65% in size; on activity, negative = inhibition: on the % scale 0 is the no-effect control and ±100 the full control effect
Summary of the method: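 GR-coupled assay: compounds preincubated 30 min at room temperature with GPX1, then reaction started with CHP; final 10 nM GPX1, 1 mM GSH, 0.5 mM CHP, 0.5 mM NADPH, 100 nM GR, 0.01% BSA, pH 7.5 Tris buffer. NADPH fluorescence (340/450 nm) read at 0 and 15 min.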

[4] = target: Phospholipid hydroperoxide glutathione peroxidase GPX4 (Homo sapiens) (UniProt P36969); test: Primary qHTS Assay for Inhibitors of Recombinant Selenoprotein Glutathione Peroxidase 4 (GPX4) (AID 1845192); details: outcome: dose series up to 50 µM unless noted; further: series mostly up to about 50 µM; on the % scale 0 is the no-effect control and ±100 the full control effect; nearly all actives have a fitted effect of over 65% in size
Summary of the method: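 GR-coupled assay: recombinant GPX4 preincubated 30 min with compound at room temperature; final 200 nM GPX4, 1 mM GSH, 0.5 mM cumene hydroperoxide, 0.5 mM NADPH, 100 nM GR, 0.01% BSA, pH 7.5 Tris. NADPH fluorescence (340/450 nm) read at 0 and 15 min.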

[5] = qHTS drug screen for cell cycle checkpoint inhibitors in PARPi-resistant BRCA-mutant ovarian cancer cell lines. (AID 1963452; calls by dose curve); details: PEO1/OlaR viability, CellTiter-Glo luminescence, 96 h, stronger effect = lower value
Summary of the method: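 PEO1, PEO4 and PEO1/OlaR ovarian cancer cells, 600 per well, exposed 96 h at 37C to a dilution series. Viability read by CellTiter-Glo luminescence, normalized to DMSO and empty wells; activity summarized as Z-AUC.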

[6] = measured here: PEO1 parental Z-AUC

Glutathione peroxidase 1 (Homo sapiens), sequence (P07203 whole entry, looked up): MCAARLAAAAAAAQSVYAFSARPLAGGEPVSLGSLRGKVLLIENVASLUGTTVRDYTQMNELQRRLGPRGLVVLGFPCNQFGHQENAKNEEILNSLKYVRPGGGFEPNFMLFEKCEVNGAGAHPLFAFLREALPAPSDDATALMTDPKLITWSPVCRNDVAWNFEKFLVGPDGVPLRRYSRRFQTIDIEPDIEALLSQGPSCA
Phospholipid hydroperoxide glutathione peroxidase GPX4 (Homo sapiens), sequence (P36969 whole entry, looked up): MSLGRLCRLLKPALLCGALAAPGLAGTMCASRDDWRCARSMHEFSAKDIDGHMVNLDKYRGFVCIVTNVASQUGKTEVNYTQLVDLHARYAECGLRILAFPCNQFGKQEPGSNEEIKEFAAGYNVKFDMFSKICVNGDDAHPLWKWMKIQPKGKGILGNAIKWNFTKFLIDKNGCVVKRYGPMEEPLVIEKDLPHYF

| Structure (SMILES) | Potency [1] | Potency [2] | Potency [3] | Potency [4] | Z-AUC [5] | Z-AUC [5, 6] | Z-AUC ([5]; measured here: PEO4 Z-AUC) | activity change, negative = viability loss [1] | activity change, negative = cell killing [2] | activity, negative = inhibition [3] | activity change, negative = inhibition [4] |
| --- | --- | --- | --- | --- | --- | --- | --- | --- | --- | --- | --- |
| O=C1OC2(CCC(C(=O)Nc3ccn(-c4ccccc4F)n3)CC2)c2cnccc21 (centres undefined) | inactive | inactive | inactive | inactive | 0.0773 (inactive) | 0.881 | 0.97 |  |  |  |  |
| O=C(/C=C/c1ccc(/C=C/C(=O)Nc2ccc(C3=NCCN3)cc2)cc1)Nc1ccc(C2=NCCN2)cc1 |  |  |  |  | 0.122 (inactive) | 0.179 | 0.581 | -16.1% [at 4.96 µM] (inactive) | -11% [at 4.96 µM] (inactive) | 2.37% [at 4.49 µM] (inactive) | -10.1% [at 4.52 µM] (inactive) |
| C[C@@H]1CC(=O)Nc2cccc(-c3ccc4c(c3)c(-c3cnn(C)c3)nn4C)c2N1 | 742 nM (active) |  | inactive |  | 1.34 (inactive) | 1.02 | 1.12 |  |  |  |  |
